Our source for the max response and Potency values is PubChem BioAssay (NCATS).

“And” between values parts separate entries of the source, which are not always exact repeats. Identical values can stand only once. Results filed as inconclusive are left out. Unmarked numbers belong to inactive results. The source made the active and inactive calls. The call rests on the fitted dose curve; in most records, active means well fitted curve in the direction sought with a large enough effect; inconclusive means small, poorly fitted or top-dose-only effect, or another doubt; inactive means no such curve, though single readings can be large or run the other way.
On the % scale 0 is the no-effect control and ±100 the full control effect; potency means the concentration at half of the fitted maximal effect.

The experiment is described as follows: qHTS Assay for Identifying Gametocytocidal Compounds (AID 743244).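 On max response: actives lower the fluorescent signal which means gametocytes are killed.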 As to conditions: P. falciparum 3D7 stage III-V gametocytes, alamarBlue, 72 h; max response: active compounds read low. Summed up: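 Compounds are pinned into medium, gametocytes (stage III–V, 3D7, 20,000 cells/well) added, and plates held 72 h at 37 °C in 5% CO2. AlamarBlue follows for 24 h before fluorescence reading.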
As to `CN1C(=O)C[C@@H](C(=O)N[C@@H](Cc2cnc[nH]2)C(=O)N2CCC[C@H]2C(N)=O)NC1=O`, the max response was 5.88%. On to `CCOC(=O)c1cc(-c2ccccc2)nc2ccc(C)cc12`, for which the max response was -3.36%. The same measure, in the same setting: next, `O=P(O)(O)CP(=O)(O)O`: -3.27%; `O=C(O)c1cc(N=Nc2ccc(O)c(C(=O)O)c2)ccc1O`: 0.0283%; `CSCCC(N)C(=O)O` (centres undefined): -5.15%.

As for `CC(O)[C@H]1CC[C@H]2[C@@H]3CC[C@@H]4C[C@@H](O)CC[C@]4(C)[C@H]3CC[C@]12C` (some centres undefined), the max response was 4.2%.

`C=CC[N+]1([C@H]2C[C@H]3[C@@H]4CC[C@H]5C[C@H](O)[C@@H](N6CCOCC6)C[C@]5(C)[C@H]4CC[C@]3(C)[C@H]2OC(C)=O)CCCC1`: the max response is -0.733%. Still for that read-out and setting: next, `CCOC(=O)Oc1c(OC)cc(C(=O)O[C@@H]2C[C@@H]3CN4CCc5c([nH]c6cc(OC)ccc56)[C@H]4C[C@@H]3[C@H](C(=O)OC)[C@H]2OC)cc1OC`: 3.15%; `CC1(C)[C@H]2CC[C@]1(C)[C@H](O)C2`: 0.139%; `COc1ccc(/C=C/C(=O)OCCC(C)C)cc1`: 3.66%. The same measure, in the same setting: next, `COc1ccc(C(=O)/C(Br)=C\C(=O)O)cc1`: 20.3%; `O=c1[nH]c(=O)n([C@H]2C[C@H](O)[C@@H](CO)O2)cc1/C=C/Br`: 6.97%.

Take `CCCC1C(=O)N2C(N(C)C)=Nc3ccc(C)cc3N2C1=O` (centres undefined): the max response was 6.87%. `CCN(CC)CCCC(C)Nc1cc(/C=C/c2ccccc2Cl)nc2cc(Cl)ccc12` (centres undefined): the Potency was 11.2 µM (active).

In the case of `CC(=O)O[C@@H]1CC2CCC1(C)C2(C)C` (some centres undefined), the max response is 7.45%.

For `COc1ccc2c(=O)c(C)c(-c3ccccc3)oc2c1CN(C)C`, the max response was 1.87%. As for `CO[C@@]1(NC(=O)C2SC(=C(C(N)=O)C(=O)O)S2)C(=O)N2C(C(=O)O)=C(CSc3nnnn3C)CS[C@@H]21` (some centres undefined), the max response was 10.6%. Same read-out and setting: for `CO/N=C(\C(=O)N[C@@H]1C(=O)N2C(C(=O)O)=C(CSc3nc(C)c(CC(=O)O)s3)CS[C@H]12)c1csc(N)n1` the value was 4.68%. As for `NC[C@@H]1CC[C@@H](N)[C@@H](O[C@H]2[C@H](O)[C@@H](O[C@H]3O[C@H](CO)[C@@H](O)[C@H](N)[C@H]3O)[C@H](N)C[C@@H]2N)O1`, the max response is 4.25%.

For `O=C1c2c(O)cccc2[C@H]([C@@H]2O[C@H](CO)[C@@H](O)[C@H](O)[C@H]2O)c2cc(CO)cc(O)c21`, the max response is -5.95% and -4.23%.

On to `CCCCC(=O)O[C@H]1CC[C@H]2[C@@H]3CCc4cc(O)ccc4[C@H]3CC[C@]12C`, for which the max response is -1.51%. Still for that read-out and setting: for `CCCCC(O)c1ccccc1` (centres undefined) the value was -2.26%; for `CCc1cn([C@H]2C[C@H](O)[C@@H](CO)O2)c(=O)[nH]c1=O`, 16.3%; for `CCCCCCOC(=O)c1cccnc1`, 30.2%. Consider `CC1CCCCN1CCCOC(=O)c1ccccc1` (centres undefined), for which the max response was 6.88%. For `CCCc1ccc(C(=O)O)cc1`, the max response was 0.792%.

Consider `CC(=O)N[C@@H]1C(O[C@H]2O[C@H](C(=O)O)C(O)[C@H](O)[C@H]2O)[C@H](O)[C@@H](CO)O[C@H]1O[C@@H]1C(C(=O)O)O[C@@H](O[C@H]2[C@H](O)[C@@H](CO)OC(O)[C@@H]2NC(C)=O)[C@H](O)[C@H]1O` (some centres undefined), for which the max response was -1.86%. Still for that read-out and setting: next, `CC/C(=C(/CC)c1ccc(OP(=O)(O)O)cc1)c1ccc(OP(=O)(O)O)cc1`: -1.73%; `CCOc1cc(-c2nccc3cc(OC)c(OC)cc23)cc(OCC)c1OCC`: -3.95%. The same measure, in the same setting: for `CCCCC[C@H](O)/C=C/[C@H]1[C@H](O)CC(=O)[C@@H]1CCCCCCC(=O)O` the value was -10.5%; for `CCCCCCCCCCCCCCCCCC(=O)OCC(C)O` (centres undefined), 2.45%. Turning to `O=C1CCC(c2ccccc2)(C2CCN(Cc3ccccc3)CC2)C(=O)N1` (centres undefined), the max response was 0.775%. `CC1(C)C(\C=C/C=C\C=C/C=C2/N(CCCCS(=O)(=O)O)c3ccc4ccccc4c3C2(C)C)=[N+](CCCCS(=O)(=O)[O-])c2ccc3ccccc3c21`: the max response is 2.8%. Take `COC1=C(OC)C(=O)C(C/C=C(\C)CC/C=C(\C)CC/C=C(\C)CC/C=C(\C)CC/C=C(\C)CC/C=C(\C)CC/C=C(\C)CC/C=C(\C)CC/C=C(\C)CCC=C(C)C)=C(C)C1=O`: the max response is 1.6% and -2.73%.
